The entries come from a sample that favours hits as a whole.
Giardia FBPA inh – Giardia lamblia aldolase inhibition. actives 0.71% (n = 290,000). purified Giardia FBPA. Potency, µM (top dose mostly 59.6 µM), inactives show at the highest dose activity, negative = inhibition, actives largely listed as inhibitors; further: potency means the concentration at half of the fitted maximal effect; on the % scale 0 is the no-effect control and ±100 the full control effect; nearly all actives have a fitted effect of over 55% in size
Target sequence (A8B2U2 whole entry, looked up): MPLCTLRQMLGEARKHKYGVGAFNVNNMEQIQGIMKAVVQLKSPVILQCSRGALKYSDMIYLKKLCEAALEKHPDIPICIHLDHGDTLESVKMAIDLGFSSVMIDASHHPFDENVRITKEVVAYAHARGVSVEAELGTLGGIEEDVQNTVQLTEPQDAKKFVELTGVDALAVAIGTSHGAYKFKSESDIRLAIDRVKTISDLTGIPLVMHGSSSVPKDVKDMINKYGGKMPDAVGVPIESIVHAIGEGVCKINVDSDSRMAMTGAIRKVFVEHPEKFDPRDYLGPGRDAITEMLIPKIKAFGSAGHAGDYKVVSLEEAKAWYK
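Giardia FBPA (40 nM reagent) was preincubated 10 min at RT with compound (up to 57.5 uM final), then substrate plus GAPDH/TPI/NAD/arsenate coupling system with diaphorase/resazurin was added; resorufin fluorescence (525/598 nm) was read after 20 min.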
Sm TGR inh – inhibitors of Schistosoma mansoni thioredoxin glutathione reductase. AID 485364. purified TGR, DTNB reduction, TNB absorbance 405 nm. actives 3% (n = 360,000). Q962Y6. Potency, µM (highest dose often 114 µM), without a hit: at the highest dose activity change, negative = inhibition, most hits filed as inhibitors; further: potency means the concentration at half of the fitted maximal effect; on the % scale 0 is the no-effect control and ±100 the full control effect; nearly all actives have a fitted effect of over 60% in size
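TGR 20 nM + NADPH 100 uM (dispensed conc.), cpd preinc 15 min RT; start with NADPH (500 uM addition) then DTNB (15 mM addition). Kinetic TNB absorbance, 405 nm filter. Four-parameter Hill fit across titration.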
CHX counter – affects cycloheximide protein synthesis inhibition readout, counter-screen | cell reporter, cycloheximide protein synthesis inhibition counterscreen | max response, % | actives 12% (n = 300,000) | AID 2314; in the data active means max response mostly above about 13%, no sharp cut-off; inactive means mostly below about 14%; further: read at 38.3 µM for the half of the compounds with a filed dose; 0% is about no effect
Tb PYK inh – inhibitors of Trypanosoma brucei pyruvate kinase; TbPYK enzyme, Kinase-Glo Plus ATP luminescence, 45 min; Potency, µM (top dose mostly 76.8 µM), without a hit: at the top dose activity, negative = inhibition, hits mostly inhibitors; actives 0.12% (n = 410,000); further: potency means the concentration at half of the fitted maximal effect; on the % scale 0 is the no-effect control and ±100 the full control effect; nearly all actives have a fitted effect of over 50% in size
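Activity of T. brucei pyruvate kinase was followed by Kinase-Glo Plus luminescence after the enzyme reacted 45 min at room temperature with 130 uM ADP (final) and substrate. Test compounds were added before ADP at multiple concentrations.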
Shiga toxin inh – inhibitors of Shiga toxin in Vero cells. Vero cells, Shiga toxin protein synthesis inhibition reporter. inhibition, % at 38.7 µM. actives 9.2% (n = 290,000). AID 2315; in the data active means inhibition mostly above about 28%, no sharp cut-off; inactive means mostly below about 43%; further: 0% is about no effect
LmPK inh – blocks Leishmania mexicana pyruvate kinase activity | actives 0.37% (n = 290,000) | purified LmPK, Kinase-Glo ATP luminescence, 1 h | Potency, µM (top dose mostly 57.5 µM), inactives show at the highest dose activity change, negative = inhibition, most hits filed as inhibitors | AID 1721; further: potency means the concentration at half of the fitted maximal effect; on the % scale 0 is the no-effect control and ±100 the full control effect
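Screened at intermediate enzyme activity to detect both inhibitors and activators: LmPK at 0.1 nM, with a 0.5 nM enzyme column as activation reference. PEP 0.5 mM, ADP 0.1 mM; ATP detected by luminescence after 1 h.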
Numbers without * were called inactive; ? = inconclusive; . = not tested or not shown; [ ] = remark or other dose. Unless noted, the call rests on the fitted dose curve; in most records, active means well fitted curve in the direction sought with a large enough effect; inconclusive means small, poorly fitted or top-dose-only effect, or another doubt; inactive means no such curve, though single readings can be large; an effect the other way counts as inactive or inconclusive.

SMILES	Giardia FBPA inh	Sm TGR inh	CHX counter	Tb PYK inh	Shiga toxin inh	LmPK inh
CCOc1ccc(C2=Nc3ccccc3C(c3ccc(N4CCOCC4)cc3)=NN2)cc1	-2%	-13%	46*	2%	163*	-5%
COCCCNC(=O)CC1C(=O)N(Cc2ccccc2)C(C)c2nc3ccccc3n21 (stereo not drawn)	4%	-3%	-5	2%	-9	5%[11.5 µM]
O=S(=O)(Cc1ccccc1)Cc1cnc(Cl)s1	0%	40µM*	1	4%	-4	0%
COC(=O)c1cccc(-n2nnnc2SCC(=O)Nc2nc3c(s2)CCCC3)c1	0%	-3%	-3	9%	1	-5%
c1ccc(Sc2ncnc3ccccc23)cc1	0%	?	12*	2%	36	-5%
CC(Cc1ccccc1)C(=O)NCc1nc2ccccc2s1 (stereo not drawn)	4%	-16%	19*	-3%	30*	1%
Cc1cccc(NC(=O)CSc2nccn2C)c1	.	.	.	0%	.	.
COc1ccc(C(=O)N2CCN(c3nc4c(OC)cccc4s3)CC2)cc1OC	.	-2%	.	-2%	.	.
O=C(Nc1ccc(C(=O)O)cc1)Nc1cccc2ccccc12	1%	2%	4	-14%	9	-1%
COc1ccc(N2CCN(C(=O)C3CCN(C(=O)c4cccc(Cl)c4)CC3)CC2)cc1	10%	0%	-3	0%	-10	5%
Cc1oc2ccc(O)cc2c1C(=O)c1ccccc1	3%	-5%	15*	0%	45	-2%
CCCNC(=O)C1(C)CCCN(Cc2ccc(-c3ccccc3)cc2)C1 (stereo not drawn)	.	.	.	4%	.	.
Cc1nc2cc(NCc3ccccc3O)ccc2n1Cc1ccccc1	-10%	7%	69*	-13%	92*	-1%
COc1ccc(C(=O)/C=C/Nc2cc(C)on2)c(OC)c1	8%	-13%	25*	-4%	65	-5%
O=C(CNC(=O)c1ccccn1)N/N=C/c1ccc2c(c1)OCO2	1%	1%	42*	-6%	100*	4%
Cc1ccc(C(=O)COC(=O)c2cccc(NC(=O)c3ccc([N+](=O)[O-])cc3[N+](=O)[O-])c2)cc1	5%	-3%	36*	5%	136*	-7%
CCOc1ccccc1NC(=O)C1CCN(S(=O)(=O)c2c(C)noc2/C=C/c2ccc(C)cc2)CC1	.	6%	.	-1%	.	.
COc1ccc(OC)c(Cc2nnc(CCC(=O)NCc3ccsc3)o2)c1	2%	-15%	17*	-16%	37*	14%
Nc1c(Br)cc2oc(-c3ccccc3)nc2c1Br	2%	-3%	18*	0%	33	-4%
COC(=O)/C=C/c1cnc2ccccc2c1	-4%	-8%	36*	-2%	118*	0%
COC(=O)N/N=C/c1ccc(-c2cccc(Cl)c2)o1	-5%	-9%	33*	2%	55*	-1%
Cc1cc(C)n2nc(C(=O)Nc3ccc4c(c3)OCO4)cc2n1	?	-2%	34*	-13%	70*	-9%
O=C1c2cccc3c(N4CCCCC4)ccc(c23)C(=O)N1CCO	0%	4%	42*	-1%	76	0%
COc1cc(/C=C\c2ccc(OC)cc2OC)cc(OC)c1	-2%	.	.	.	.	.
CCOC(=O)CC(NC(=O)c1cc2cc(Br)cc(OC)c2oc1=O)c1ccc(OC)cc1 (stereo not drawn)	.	1%	.	10%	.	.
SMILES	Giardia FBPA inh	Sm TGR inh	CHX counter	Tb PYK inh	Shiga toxin inh	LmPK inh
Cc1ccc(-c2nnc(Nc3ccc(O)cc3)c3ccccc23)cc1S(=O)(=O)NC(C)(C)CO	.	-20%	.	-1%	.	.
COc1ccc(C2CC(=O)NC(NC(=O)c3ccc(Br)cc3)=N2)c(OC)c1OC (stereo not drawn)	.	-2%	.	1%	.	.
Cc1ccc(OCc2cc(C(=O)N3CCN(C)C[C@@H]3c3ccccc3)no2)cc1C	14%	-13%	75*	4%	123*	5%
Cc1ccc(NC(=O)C2(C)Cc3ccccc3C(=O)O2)c(C)c1 (stereo not drawn)	.	14%	.	1%	.	.
O=C(NNC1CC(=O)N(c2ccc(F)cc2)C1=O)c1cccnc1 (stereo not drawn)	1%	7.9µM*	-1	4%	-15	1%
Cn1ccnc1SCC(=O)c1ccc(Cl)cc1	-14%	-5%	37*	-3%	118*	1%
O=C(c1cc(COc2ccc3ncccc3c2)on1)N1CCC[C@H]1CO	4%	4%	34*	-4%	56*	-1%
COc1ccc(N(CC(=O)Nc2cc(C)ccc2C)S(=O)(=O)c2ccc(OC)c(OC)c2)cc1	.	-1%	.	2%	.	.
CC1=NN(C(N)=S)C(=O)C1N=Nc1ccccc1 (stereo not drawn)	12%	-11%	5	7%	24	2%
CCN(CC)c1ccc2cc(-c3nnc(-c4ccccc4)o3)c(=O)oc2c1	-2%	?	35*	-20%	70*	7%
O=C(Nc1ccc(/C=C/c2ccc(NC(=O)c3cc(S(=O)(=O)O)c4cccnc4c3O)cc2S(=O)(=O)O)c(S(=O)(=O)O)c1)c1cc(S(=O)(=O)O)c2cccnc2c1O	.	.	.	10%	.	.
CC(C)OC(=O)CN1C(=O)S/C(=C/c2ccc(N3CCCCC3)o2)C1=O	?	6.3µM*	-5	?	-13	0%
Cc1ccc(C(=O)Nc2sc3c(c2C(=O)NCc2ccco2)CCCC3)cc1	-8%	-13%	13	-2%	34	0%
COCCn1c(-c2ccccc2)csc1=Nc1cccnc1	-5%	3%	9	-21%	-6	-7%
CC(C)C1C(=O)N(Cc2cn(CC3CCCCC3)nn2)CCS(=O)(=O)N1Cc1ccc(-c2ccccc2)cc1 (stereo not drawn)	.	.	.	-4%	.	.
O=C(/C=C/c1ccc2c(c1)OCO2)c1cccs1	-17%	.	.	.	.	.
CO[C@@]1(NC(=O)CSC(F)F)C(=O)N2C(C(=O)O)=C(CSc3nnnn3CCO)CO[C@@H]21	.	.	.	-9%	.	.
Cc1ccc(NCCC(=O)c2ccccc2)cc1Cl	-7%	-34%	15*	-2%	43*	2%
COc1ccccc1NC(=O)C1=C(C)Nc2nc(SCc3cc(C)ccc3C)nn2C1c1ccccc1 (stereo not drawn)	.	0%	.	-2%	.	.
O=C(Cc1ccccc1)Nc1ccc2oc(=O)ccc2c1	-1%	0%	13*	1%	21	0%
CCOC(=O)c1ccc2nc(NC(=O)C(C)C)sc2c1	-1%	5%	44*	1%	59*	-2%

Screening data (PubChem BioAssay)
